# Whole data set: some 68,000 sequences, median “fluorescence intensity (a.u.)” near 9,100, cut for the highest 2% near 16,000. The sample holds the highest values, similar sequences and a random draw of the others, so the mix is not that of the screen.
# Biological target: OsWRKY34 (Oryza sativa, UniProt Q0JBA9 1-250)
# Experiment: protein-binding microarray (RPBM); PBS, 2% BSA, 51.3 ng/ul salmon testes DNA, 50 uM zinc acetate, 200 nM TF, 25 C, 1 h; high values mean tight binding
# Conditions: protein: recombinant; tags: N-terminal polyhistidine and DsRed monomer fusion (pET32a); label: CyDye5-dUTP incorporated in the synthesized complementary strand; 3' TTTTT single-stranded linker to array surface; dsDNA, one strand shown
# Method in brief: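 The binding signal for each feature is its fluorescence intensity in arbitrary units. An Axon 4000B scanner was used to read a custom Agilent array that had been made double-stranded with Cy5-dUTP primer extension, blocked with 2% BSA, incubated at 25 °C for 1 h with 200 nM protein in PBS, 2% BSA, salmon testes DNA and 50 µM zinc acetate, and washed. The protein was an N-terminal polyhistidine–DsRed transcription factor fusion from E. coli BL21-CodonPlus, purified on Ni–NTA.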
# Chain of OsWRKY34 (Q0JBA9 entry or part of it): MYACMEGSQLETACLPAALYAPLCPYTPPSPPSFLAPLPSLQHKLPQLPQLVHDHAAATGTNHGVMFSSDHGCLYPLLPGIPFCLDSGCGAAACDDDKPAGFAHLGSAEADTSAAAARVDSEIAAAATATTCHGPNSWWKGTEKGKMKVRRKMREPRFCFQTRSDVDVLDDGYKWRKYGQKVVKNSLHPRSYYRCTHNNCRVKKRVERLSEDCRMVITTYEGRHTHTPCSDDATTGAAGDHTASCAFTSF
row,Sequence,binding signal
1,AAAATTCTTGGTCTTCTTGGTCTCGGTTAGTTCGGTTCGACGGAGTCACCTAGTGCAG,8110 fluorescence intensity (a.u.)
2,ACGGTTGTGTATTTCATAGTAGGGTGTAAATGTACGCTGACGGAGTCACCTAGTGCAG,8030 fluorescence intensity (a.u.)
3,CCGCATCCTTCTTGGACTTCTGTTTTGTTGTTGGCCATGGCGGAGTCACCTAGTGCAG,11100 fluorescence intensity (a.u.)
4,TAGTTCATCCTTGACATCAAGTGGGTTGCTAGTCTCATTCCGGAGTCACCTAGTGCAG,9450 fluorescence intensity (a.u.)
5,ATTTTCTTTAAGAGATGTTCTTGTCTGTTGTCAGGTTTGTCGGAGTCACCTAGTGCAG,9670 fluorescence intensity (a.u.)
6,GGAGATCTTATACCCGATTTTACTGTTGAGGATTGTGACTCGGAGTCACCTAGTGCAG,8640 fluorescence intensity (a.u.)
7,AATATTTCCCTTTCCAATGTTCAGTCAGCCCATCAGACCGCGGAGTCACCTAGTGCAG,8110 fluorescence intensity (a.u.)
8,AACTAGGTCCCTCGGCGGTTTTGACTCCTGTTTTGTCCAACGGAGTCACCTAGTGCAG,12500 fluorescence intensity (a.u.)
9,CCTAAATGTTTGACTCCGTTGACTTTTTTAAACATGTCTGCGGAGTCACCTAGTGCAG,26100 fluorescence intensity (a.u.)
10,AAACTTGAAGAAATTTGACTTTAGCTAAAGTCAAAACATCCGGAGTCACCTAGTGCAG,10600 fluorescence intensity (a.u.)
11,GTAATTCTGTTGTCATACGGTTTATTGTGTGGTTGCTGAACGGAGTCACCTAGTGCAG,9010 fluorescence intensity (a.u.)
12,AACTCTGGCACGATTTTTTTTATTGCAGTTTTCGTCGGATCGGAGTCACCTAGTGCAG,11400 fluorescence intensity (a.u.)
13,AGGGGCGGAACTGGGTAGGCAGGGTGGGTTATATTTGAGCCGGAGTCACCTAGTGCAG,10500 fluorescence intensity (a.u.)
14,AACATAACTGTCTTCTTCCATTTGTATGTCATGTTTCTGTCGGAGTCACCTAGTGCAG,10700 fluorescence intensity (a.u.)
15,CATTTGTGGTTTGTACATATTTATATAAGTTATTATAAATCGGAGTCACCTAGTGCAG,9060 fluorescence intensity (a.u.)
16,CATGGTGACATGTTGTGGGGCTGTGTCTTGTGGGTACAGTCGGAGTCACCTAGTGCAG,8650 fluorescence intensity (a.u.)
17,AGTTATTTATTTTGTTGTGGTTTGTTTTATAGTTAAAGGTCGGAGTCACCTAGTGCAG,10100 fluorescence intensity (a.u.)
18,GTGTAGATTGATTGGTTCTTGGTGGTGGTGGTGGTGGATCCGGAGTCACCTAGTGCAG,22200 fluorescence intensity (a.u.)
19,GCCTCTGTTCTTCCACTCATTATTATCATTTGCAGCTCCGCGGAGTCACCTAGTGCAG,10400 fluorescence intensity (a.u.)
20,TGAGGTGAGGGCAGGGGCAGGGGCAGGGCGGACTGGCCAACGGAGTCACCTAGTGCAG,8680 fluorescence intensity (a.u.)
21,AATCCCAAGCTAGGTGTTGACCATGGGTCAACAATCTCCCCGGAGTCACCTAGTGCAG,9470 fluorescence intensity (a.u.)

row,Sequence,binding signal
1,TCCTGTGCCTCTCTCATGGTGTGGGTGTCTGTGTCTTTGACGGAGTCACCTAGTGCAG,9040 fluorescence intensity (a.u.)
2,CATCCGATTCCTATGTATTTCTTGCGGTCTAATCAAACGACGGAGTCACCTAGTGCAG,10200 fluorescence intensity (a.u.)
3,TAGGGAGGGTTGTGGGGAGGGGAGCTGTGGCCGCAATGTCCGGAGTCACCTAGTGCAG,19400 fluorescence intensity (a.u.)
4,TTCCCCTTGCTCTTGCATTTGCTGCCGCTCTTCGCCTCTTCGGAGTCACCTAGTGCAG,9270 fluorescence intensity (a.u.)
5,TAATACTCCCTCCGTATTTTAATGTATGATGCCGTTGACTCGGAGTCACCTAGTGCAG,10600 fluorescence intensity (a.u.)
6,ATTTGCACCTGTTGAATGGGCATGTCTTGTGTGTGTTTCTCGGAGTCACCTAGTGCAG,8400 fluorescence intensity (a.u.)
7,TTTTTTTTCTGTTAGTACTGTTTTTGGTCCAAACATCTTTCGGAGTCACCTAGTGCAG,8180 fluorescence intensity (a.u.)
8,GAGAGAGGGGTTGGGTTTGGTTGGTGTTTGTGTGGAGATGCGGAGTCACCTAGTGCAG,12800 fluorescence intensity (a.u.)
9,CCATCATCTCTCGATCCATCTCCAGCAAGTTACCTATAAACGGAGTCACCTAGTGCAG,9580 fluorescence intensity (a.u.)
10,GCGTTTTCGGCGGGGAACGCGGGGAGGCGGGTGGGGTTGACGGAGTCACCTAGTGCAG,21800 fluorescence intensity (a.u.)
11,CTGTCTTCACCGTGCCGCTCCTTTCCTTCCATTTCATCTCCGGAGTCACCTAGTGCAG,8440 fluorescence intensity (a.u.)
12,AGTTTGTCATGGTCTAAAATATTACCCAGGTGTTCTTTGACGGAGTCACCTAGTGCAG,8760 fluorescence intensity (a.u.)
13,TATGACGCCGTTGACTTATTGACTAACGTTTGACCATTCGCGGAGTCACCTAGTGCAG,21500 fluorescence intensity (a.u.)
14,TGCACCGCGCGCAGGGTAGGGTGGGCGTCCTTGCCATTGTCGGAGTCACCTAGTGCAG,8740 fluorescence intensity (a.u.)
15,TCTCTTTTCTCATTTTTTCGCTTGCCACATCATTTTCTATCGGAGTCACCTAGTGCAG,9600 fluorescence intensity (a.u.)
16,AGCACCACCACCACCCCAGCGCCTCCTACTCCACCGGCTCCGGAGTCACCTAGTGCAG,8830 fluorescence intensity (a.u.)
17,CGCATAATACTTTTACTTGCACCAATCAAGTACACGCTCTCGGAGTCACCTAGTGCAG,9320 fluorescence intensity (a.u.)
18,CCGACGCCTACTACTTCGCCCACTAGCCACGCGTGCTGCCCGGAGTCACCTAGTGCAG,9050 fluorescence intensity (a.u.)
19,CTCCTCATCCTCATCGTCGCCGCCGCCCACGTCGTCTCGCCGGAGTCACCTAGTGCAG,9110 fluorescence intensity (a.u.)
20,GTGTCGGCGGAGGGGCGCGCGGCGGGGTCGGCGGAGGCGCCGGAGTCACCTAGTGCAG,8590 fluorescence intensity (a.u.)
21,TTCTCCACCGCCGCCACCACCACCTCGCCTGGCCGGCCTCCGGAGTCACCTAGTGCAG,18000 fluorescence intensity (a.u.)

row,Sequence,binding signal
1,CTCTCTCTGCCATATCCTGTGCTTTTCTTGTATTCCATCCCGGAGTCACCTAGTGCAG,11400 fluorescence intensity (a.u.)
2,TCCGACATGCTGCCCTCGATCGAGCTCATCCATCGGCCCTCGGAGTCACCTAGTGCAG,9550 fluorescence intensity (a.u.)
3,CAGCCCGCCGCCCCGCCCCGCCCCGCCGCAGGTCATTGACCGGAGTCACCTAGTGCAG,16400 fluorescence intensity (a.u.)
4,ATGGGGTATTTAGGATGGGCAATATTTTGGTAGTGAGGAGCGGAGTCACCTAGTGCAG,9430 fluorescence intensity (a.u.)
5,CGTTGACTTTTCTAAACATGTTTGACCGTTCGTCTTATTCCGGAGTCACCTAGTGCAG,28400 fluorescence intensity (a.u.)
6,TCCTTAGCTCCGCGGATTTGTTCACCATCACCACCATCACCGGAGTCACCTAGTGCAG,8780 fluorescence intensity (a.u.)
7,TGATCGAGAGAGGTGTTGTTGGAAGCTTGGTTGGTTGGGGCGGAGTCACCTAGTGCAG,9000 fluorescence intensity (a.u.)
8,CCCCATTCACTTCCACAGACAAGTAGCATCACCTTTCAGTCGGAGTCACCTAGTGCAG,8710 fluorescence intensity (a.u.)
9,TGGTTGAATTCTGGTTCGGGTATCCTCAATTTCGGGGTTTCGGAGTCACCTAGTGCAG,17700 fluorescence intensity (a.u.)
10,GCCTCTTTTTTGTCGCTCTCACTGTCTCACACCTACACGTCGGAGTCACCTAGTGCAG,16400 fluorescence intensity (a.u.)
11,TCCCTCTCTCTCTCTCTCTTCGTTTCCGCGCGCGCGCGCGCGGAGTCACCTAGTGCAG,9340 fluorescence intensity (a.u.)
12,CAATTCACGCCACCCGCTCCGCCTCTCGCCGCCTCGACCGCGGAGTCACCTAGTGCAG,11000 fluorescence intensity (a.u.)
13,GCTTGTTGTGGGCTGTGGACTGGGTGTGTGTGTGTGCTTTCGGAGTCACCTAGTGCAG,9420 fluorescence intensity (a.u.)
14,TGGTCAAGCCCTTTTTGATCTTTTTTTTTCTGTCTCATGCCGGAGTCACCTAGTGCAG,9610 fluorescence intensity (a.u.)
15,GCTTCGGCCCAACAACATTCCACTCGGCCCAACAACCACCCGGAGTCACCTAGTGCAG,9750 fluorescence intensity (a.u.)
16,TTTACATTCATTTCTCTATACGAGCATGGGCCGCACTATACGGAGTCACCTAGTGCAG,9830 fluorescence intensity (a.u.)
17,GGTGGGCCGGGCTTTGCTTTTGCTTTAAACATTTGCGTGGCGGAGTCACCTAGTGCAG,8680 fluorescence intensity (a.u.)
18,CGGTGGACTGGTGGTTTTTGCGGGGTTGCAGAATTTGGTGCGGAGTCACCTAGTGCAG,9390 fluorescence intensity (a.u.)
19,ATCATCCCATCCCATCTCATCCGTCCATCCGCCAACTCATCGGAGTCACCTAGTGCAG,12300 fluorescence intensity (a.u.)
20,TTCCCTAAATGTTTGACACCGTTGACTTTTTTTTAAACATCGGAGTCACCTAGTGCAG,33300 fluorescence intensity (a.u.)
21,ATCCTCTCCCGCACCAGCTATAAACCGCCACACGCCCTCGCGGAGTCACCTAGTGCAG,8650 fluorescence intensity (a.u.)

row,Sequence,binding signal
1,ATATTTATGTGCCAAATATTGTCAATTGTTCCTCTTGTTACGGAGTCACCTAGTGCAG,9080 fluorescence intensity (a.u.)
2,TTCACGTGTGTTTTGTGTAGTTTTCTACCAGTTTGTTGAACGGAGTCACCTAGTGCAG,8470 fluorescence intensity (a.u.)
3,AAGGTATGGTTCTTCATTCTTGTCATTTTCTTTTGCAGCACGGAGTCACCTAGTGCAG,8220 fluorescence intensity (a.u.)
4,GTCACCGTCTCGTCTCCGTCTCCGCCGCTCGTCGTCGACCCGGAGTCACCTAGTGCAG,12600 fluorescence intensity (a.u.)
5,AGCTTCTTTTTCTGTGATAGCAATACTGCCTCGAGGAGGACGGAGTCACCTAGTGCAG,8950 fluorescence intensity (a.u.)
6,AATGTATGACGCCGTTGACTTTTTGCCCAACGTTTGACCACGGAGTCACCTAGTGCAG,38700 fluorescence intensity (a.u.)
7,TTAAATATTTGAGGGGTCGATATTTCTGGTATTGGTATTACGGAGTCACCTAGTGCAG,10500 fluorescence intensity (a.u.)
8,ATATTTTTTCTGTGTTTTGCAATCTTCTATTTTACACTTTCGGAGTCACCTAGTGCAG,11200 fluorescence intensity (a.u.)
9,TTCCACACAATGTGCTAAAAGTTTGACTTTTACACGTCCACGGAGTCACCTAGTGCAG,14500 fluorescence intensity (a.u.)
10,CGTGTGGTTGATTGTGTGTGCGAGCCGAATGCTGCCTACTCGGAGTCACCTAGTGCAG,9260 fluorescence intensity (a.u.)
11,CCCAGATTCGCCCCGCACCGCACCGCCCTTGGCTCGCCCCCGGAGTCACCTAGTGCAG,8340 fluorescence intensity (a.u.)
12,TTCGTGGATGGGGTGGGCTCTTTCTCACTGTTATATTGTCCGGAGTCACCTAGTGCAG,27500 fluorescence intensity (a.u.)
13,CTTCGTTCGTTGGATTCGCTCTCGCGCGCCGCCGCCGCCGCGGAGTCACCTAGTGCAG,11200 fluorescence intensity (a.u.)
14,AACACTCACATCAAGTCATCAACCGACCTTGTCAAGTCAACGGAGTCACCTAGTGCAG,10600 fluorescence intensity (a.u.)
15,CTATGTTCATCCTCGTGTCATATTGTGTTCATCTTCATACCGGAGTCACCTAGTGCAG,11600 fluorescence intensity (a.u.)
16,GTTGGGGAGCGCGGCGGGGCGTCGGAGGAGTTGACAGGAGCGGAGTCACCTAGTGCAG,8910 fluorescence intensity (a.u.)
17,ATGACGCCGTTGACTTTTTGTCCAACGACCATTCATTTTACGGAGTCACCTAGTGCAG,31300 fluorescence intensity (a.u.)
18,CATCTGTTTCTGAATATTTGACGCCGTTGACTTTTTAAAACGGAGTCACCTAGTGCAG,19600 fluorescence intensity (a.u.)
19,GTTGAAGTTTTTGGCAGGGGTTAGTTTCGAAATAAGTTTTCGGAGTCACCTAGTGCAG,8170 fluorescence intensity (a.u.)
20,GCTAGCTGGATTGGTGGGTGGGCGCGTCAAGAAGGGGATGCGGAGTCACCTAGTGCAG,9830 fluorescence intensity (a.u.)
21,ACTGTCTCGTATTCTATTCCTCATTCCTTCTCTTTTTTTCCGGAGTCACCTAGTGCAG,19600 fluorescence intensity (a.u.)

# Reference: PMC7819943, “Rice protein-binding microarrays: a tool to detect cis-acting elements near promoter regions in rice”
